Screening results: PubChem, National Center for Advancing Translational Sciences (NCATS)
nsP2pro inh: blocks chikungunya virus nsP2 protease peptide cleavage; Q8JUX6; FRET peptide cleavage, nsP2pro, fluorescence 1 h; Potency, µM (top dose mostly 24.9 µM), for inactives: at the top dose activity change, negative = inhibition, usual class: inhibitors; 1.1% of 31,000 active; note: nearly all actives have a fitted effect of over 60% in size
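FRET cleavage of 2.5 uM peptide 2 by 150 nM CHIKV protease domain at pH 8.0 (Tris, Tween 20). Compounds at 7 concentrations (up to 25 uM) preincubated 15 min. Fluorescence read after 1 h at room temperature.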
CHIKV nsP2 cell: inhibits CHIKV nsP2 protease in cells. shares compounds with nsP2pro inh. cell-based CHIKV nsP2 protease reporter assay. Potency, µM (highest dose often 51.1 µM), without a hit: top-dose activity change, negative = inhibition, most hits filed as inhibitors. 10% of 450 active. AID 1964100; note: nearly all actives have a fitted effect of over 70% in size
CHIKV NSP2 FL: full-length CHIKV NSP2 protease inhibition, selectivity; shares compounds with nsP2pro inh; Full-length CHIKV NSP2 protease enzymatic counterscreen; Potency, µM (highest dose often 50.7 µM), for the others: at the highest dose activity change, negative = inhibition, actives largely listed as inhibitors; 39% of 410 active; AID 1964101; note: nearly all actives have a fitted effect of over 65% in size
Furin counter: selectivity counter-screen for CHIKV nsP2 protease inhibitors: human furin; Potency, µM (top dose mostly 50.6 µM), for inactives: at the top dose activity change, negative = inhibition, hits mostly inhibitors; AID 1964102; shares compounds with nsP2pro inh; Recombinant human furin enzymatic counterscreen, fluorogenic substrate; 6% of 410 active
Target sequence (P09958 whole entry, looked up): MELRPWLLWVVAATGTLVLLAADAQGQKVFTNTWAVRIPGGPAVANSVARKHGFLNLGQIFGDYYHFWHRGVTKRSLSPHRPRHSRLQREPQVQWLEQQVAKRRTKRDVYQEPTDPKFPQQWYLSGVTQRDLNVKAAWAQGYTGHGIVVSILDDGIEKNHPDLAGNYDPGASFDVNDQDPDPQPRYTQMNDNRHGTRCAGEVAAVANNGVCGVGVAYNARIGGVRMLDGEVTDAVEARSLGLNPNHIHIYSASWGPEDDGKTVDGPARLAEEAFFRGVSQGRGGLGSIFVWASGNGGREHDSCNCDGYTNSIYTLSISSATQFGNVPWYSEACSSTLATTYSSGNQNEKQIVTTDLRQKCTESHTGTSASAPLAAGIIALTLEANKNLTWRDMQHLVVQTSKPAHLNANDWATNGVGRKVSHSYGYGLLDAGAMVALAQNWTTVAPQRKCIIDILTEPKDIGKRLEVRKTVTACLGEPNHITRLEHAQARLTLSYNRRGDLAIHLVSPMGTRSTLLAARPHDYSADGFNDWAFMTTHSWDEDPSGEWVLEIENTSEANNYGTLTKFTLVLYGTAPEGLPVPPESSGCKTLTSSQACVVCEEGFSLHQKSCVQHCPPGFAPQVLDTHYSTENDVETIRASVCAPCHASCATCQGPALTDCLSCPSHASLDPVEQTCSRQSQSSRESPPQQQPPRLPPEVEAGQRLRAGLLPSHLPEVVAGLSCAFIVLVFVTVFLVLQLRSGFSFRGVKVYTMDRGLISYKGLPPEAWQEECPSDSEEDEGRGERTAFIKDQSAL
nsP2 NS23 pep: nsP2pro inhibition on native NS2/3 peptide substrate | shares compounds with nsP2pro inh | Purified CHIKV nsP2 protease, endogenous NS2/3 peptide cleavage | Potency, µM (highest dose often 51 µM), for the others: at the highest dose activity change, negative = inhibition, actives largely listed as inhibitors | 34% of 410 active; note: nearly all actives have a fitted effect of over 55% in size
Papain cs: inhibits papain in a CHIKV nsP2 protease selectivity counterscreen | shares compounds with nsP2pro inh | purified papain protease activity, enzymatic inhibition | Potency, µM (doses to about 51 µM), inactives show at the highest dose activity change, negative = inhibition, usual class: inhibitors | 5% of 410 active
nsP2pro conf qHTS: confirmation of CHIKV nsP2 protease inhibitors | 43% of 410 active | AID 1964105 | shares compounds with nsP2pro inh | CHIKV nsP2 protease enzymatic activity, qHTS | Potency, µM (highest dose often 25.5 µM), without a hit: at the highest dose activity change, negative = inhibition, hits mostly inhibitors; note: nearly all actives have a fitted effect of over 75% in size
HCV NS3 counter: HCV NS3/4A protease inhibition, counterscreen; shares compounds with nsP2pro inh; HCV NS3/4A protease biochemical counterscreen; Potency, µM (titrated, usually from 50.9 µM), usual class: inhibitors; 20% of 410 active; AID 1964106; note: nearly all actives have a fitted effect of over 55% in size
* hit, by the source's call; ! = repeats disagree; [ ] = dose if it differs, or a comment. The full list was thinned out, with hits kept by preference. Calls come from the whole dose curve. % is set by controls: 0 for no effect and ±100 for the full control effect; potency is the fitted concentration of half-maximal effect.

What do the screens show for `FC(F)(F)c1ccccc1-c1nc(NCc2ccc(-c3cccc(Cl)c3)cc2)c2ccccc2n1`?
nsP2pro inh: 1%

What do the screens show for `Cc1cc(NS(=O)(=O)Cc2ccc(NC(=O)Cc3ccc(Cl)c(Cl)c3)cc2)no1`?
nsP2pro inh: inactive

Results for C=C1C(=O)OC2C1CCC1(C)C(O)CCC(=C)C21 (stereo unspecified) ?
nsP2pro inh: 62%

How did COc1ccc(-c2cc([C@H]3CN4CC[C@H]3C[C@@H]4COC(=O)NC3CCCCC3)nc(C)n2)cc1 do in these assays?
nsP2pro inh: inactive

How did Cc1nn(Cc2ccccc2)c(C)c1[C@@H]1C=C[C@@H](NC(=O)c2cccs2)C1 do in these assays?
nsP2pro inh: -4%[39.2 µM]

What do the screens show for `CC(C)C[C@H](N)c1nnc(SCc2ccc(Cl)cc2Cl)o1`?
nsP2pro inh: inconclusive; CHIKV nsP2 cell: 31%

Results for CCN(CC)C(=O)[C@@H]1CCC[C@@H](NC(=O)c2ccc(Cl)cc2)CN(C)C(=O)C1 ?
nsP2pro inh: -7%[39.2 µM]

What do the screens show for `COC(=O)c1c(NC(=O)CCCOc2ccc(C(C)(C)C)cc2)sc2c1CCC(C)C2` (stereo unspecified)?
nsP2pro inh: 30%

Results for O=C(NCCc1ccc(O)c(O)c1)c1cc2sccc2n1Cc1ccccc1 ?
nsP2pro inh: inactive

What do the screens show for `C=CC1(C)CC(=O)C2(O)C(C)(O1)C(OC(C)=O)C(OC(=O)CCN(C)C)C1C(C)(C)CCC(O)C12C` (stereo unspecified)?
nsP2pro inh: 9%

What do the screens show for `Cc1cc(C)nc(NC(=S)N2CCN(Cc3c(F)cccc3Cl)CC2)c1`?
nsP2pro inh: -4%

Results for C=C(C(=O)OC)[C@]12O[C@@](C)(CC[C@@]3(O)/C(=C\C)C(=O)O[C@]3(C)C[C@@H]1OC(=O)C(CO)CN1CCCC1C(=O)O)CC2=O (stereo partly specified) ?
nsP2pro inh: inconclusive; CHIKV nsP2 cell: -3%[17.6 µM]; CHIKV NSP2 FL: 2.4µM*; Furin counter: -7%[17.3 µM]; nsP2 NS23 pep: inconclusive; Papain cs: -22%[17.2 µM]; nsP2pro conf qHTS: 2.1µM*; HCV NS3 counter: inconclusive

What do the screens show for `Cc1nnc2n1C(C)CN(C(=O)CCn1cnc3ccccc3c1=O)C2` (stereo unspecified)?
nsP2pro inh: inactive

How did O=C1Nc2ccccc2/C1=C/c1cc(O)ccc1O do in these assays?
nsP2pro inh: 7.9µM*; CHIKV nsP2 cell: inconclusive; CHIKV NSP2 FL: inconclusive; Furin counter: inconclusive; nsP2 NS23 pep: 23µM*; Papain cs: -11%; nsP2pro conf qHTS: 8µM*; HCV NS3 counter: 10µM*

Results for CC(C)c1cc2c(c(O)c1O)[C@@]13CCCC(C)(C)C1[C@@H](O)[C@@H]2OC3=O (stereo partly specified) ?
nsP2pro inh: 6.1µM*; CHIKV nsP2 cell: 20%[33.5 µM]; CHIKV NSP2 FL: inconclusive; Furin counter: -6%[33.5 µM]; nsP2 NS23 pep: inconclusive; Papain cs: -9%[33.5 µM]; nsP2pro conf qHTS: 6.2µM*; HCV NS3 counter: inactive

Results for O=C1CO[C@H]2CN(c3ncccn3)C[C@H]2N1CC1CCCCC1 ?
nsP2pro inh: 2.2µM*; CHIKV nsP2 cell: -5%; CHIKV NSP2 FL: -2%; Furin counter: inconclusive; nsP2 NS23 pep: 24µM*; Papain cs: -1%; nsP2pro conf qHTS: 3.7µM*; HCV NS3 counter: 9.4µM*

How did COC(=O)c1cccc(-n2c(CCC(=O)O)ccc2-c2cccs2)c1 do in these assays?
nsP2pro inh: 8.9µM*; CHIKV nsP2 cell: 2%

Results for CC(C)CC(=O)N1[C@@H](c2ccco2)[C@@H](CO)C[C@]12CCCCN(CCO)C2=O ?
nsP2pro inh: inconclusive; CHIKV nsP2 cell: -2%

How did CNC(=O)[C@@H](CC(C)C)N1CCC[C@H]1C(=O)N1CCN(C)CC1 do in these assays?
nsP2pro inh: -23%[39.2 µM]

How did CC1C2=CC(=O)OC2(O)CC2C1CCC1C(C)(C)CCC(O)C21C (stereo unspecified) do in these assays?
nsP2pro inh: -1%

How did O=C(NCC(=O)N1CCCC1)Nc1ccc2ccccc2c1 do in these assays?
nsP2pro inh: inconclusive; CHIKV nsP2 cell: -3%; CHIKV NSP2 FL: inconclusive; Furin counter: -5%; nsP2 NS23 pep: -25%; Papain cs: -1%; nsP2pro conf qHTS: -14%; HCV NS3 counter: inactive

Results for Cn1ccc(C(=O)NCc2nnc3n2C(C(=O)NCC2CC2)CC3)n1 (stereo unspecified) ?
nsP2pro inh: 7.9µM*; CHIKV nsP2 cell: 10%; CHIKV NSP2 FL: inconclusive; Furin counter: -6%; nsP2 NS23 pep: inconclusive; Papain cs: 3%; nsP2pro conf qHTS: inconclusive; HCV NS3 counter: 11µM*

Results for CC(Cc1ccccc1)C(=O)Nc1ccc(Cl)cc1C(=O)O (stereo unspecified) ?
nsP2pro inh: inactive

Results for Cc1cc(NS(=O)(=O)c2ccc(C(=O)NCc3ccc(Cl)c(Cl)c3)cc2)no1 ?
nsP2pro inh: inactive

Results for C=CC(=O)Nc1ccc(CN2C(=O)N(c3cc(OC)cc(OC)c3)Cc3cnc(Nc4ccc(N5CCN(C)CC5)cc4)nc32)cc1 ?
nsP2pro inh: 45%

How did CCOC(=O)c1ccc(N2CCN(c3cccc(Cl)c3)CC2)c(NC(=O)Nc2ccc(Cl)cc2)c1 do in these assays?
nsP2pro inh: 7%

How did CC1=C2C[C@@]3(C)[C@@H](CCC[C@@H]3C)C[C@@]2(O)OC1=O do in these assays?
nsP2pro inh: -27%

Results for CC1C=CC2CCCCC2C1CCC1CC(O)CC(=O)O1 (stereo unspecified) ?
nsP2pro inh: 22%

How did O=C(c1ccc2c(c1)ncn2-c1cccc(Cl)c1)N1CCCCC1 do in these assays?
nsP2pro inh: -14%

Results for Cc1ccc(OCCn2c(CCNC(=O)/C=C/c3ccccc3)nc3ccccc32)cc1 ?
nsP2pro inh: -2%

What do the screens show for `Cc1ccc(NC(=O)Cn2c(=O)n(CCC(=O)NCc3ccc4c(c3)OCO4)c(=O)c3sccc32)c(C)c1`?
nsP2pro inh: -21%
